In the library only some 2.3% were active in any assay of this set; here they are far more common.
MCL1-BIM inh: inhibitors of MCL1 binding to BIM-BH3, primary screen, biochemical, fluorescence polarization | Induced myeloid leukemia cell differentiation protein Mcl-1 (Homo sapiens), Q07820 | hit rate 0.68% among 320,000 | GST-MCL1 / FITC-Bim-BH3 fluorescence polarization | inhibition, % at 10.9 µM | AID 2057, 2009;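 active means inhibition above the mean inhibition of all tested compounds plus 3 SD, set per campaign, cut at about 40% in these data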;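 further: 0% = DMSO wells and 100% = unlabeled Bim-BH3 peptide control; higher means more loss of mP so more displacement of Bim peptide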
BCLXL inh: inhibitors of human Bcl-xL, primary screen, biochemical, fluorescence polarization, HTS. inhibition, % at 10.9 µM. AID 2129, 2009. hit rate 0.7% among 320,000. GST-Bcl-xL / FITC-Bim BH3 peptide fluorescence polarization;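 active means inhibition above the mean of all tested compounds plus 3 SD, cutoff set per campaign, cut at about 30% in these data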;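 further: 0% = DMSO wells and 100% = unlabeled Bim-BH3 peptide competitor; inhibitors lower millipolarization by displacing the labeled peptide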
Target sequence (Q07817 whole entry, looked up): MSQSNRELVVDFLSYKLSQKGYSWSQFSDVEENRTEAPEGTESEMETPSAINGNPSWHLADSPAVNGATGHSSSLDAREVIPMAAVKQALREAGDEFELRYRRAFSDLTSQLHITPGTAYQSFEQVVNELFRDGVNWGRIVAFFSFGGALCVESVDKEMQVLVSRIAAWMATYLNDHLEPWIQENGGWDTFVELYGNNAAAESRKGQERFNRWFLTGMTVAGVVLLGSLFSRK
Mcl1 Noxa PPI: Mcl-1/Noxa binding inhibitors, primary screen, biochemical, TR-FRET, 1536-well. Induced myeloid leukemia cell differentiation protein Mcl-1 (Homo sapiens), Q07820. TR-FRET Mcl-1/Noxa peptide binding, 2 h. inhibition, % at 21.7 µM. hit rate 1.5% among 220,000. AID 1022, 2008;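 active means compounds that cut the protein-peptide binding signal by more than 50% relative to plate controls in a single-dose test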;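 further: His-tagged Mcl-1 with rhodamine Noxa BH3 peptide and terbium anti-His antibody; 0% = Mcl-1 plus Noxa peptide wells and 100% = peptide-only wells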
Mcl-1 Bim block: inhibitors of Bim peptide binding to Mcl-1, primary screen, biochemical, bead-based flow cytometry, multiplex; Induced myeloid leukemia cell differentiation protein Mcl-1 (Homo sapiens), Q07820; Bim peptide-Mcl-1 binding; inhibition, % at 10 µM; hit rate 0.1% among 190,000; in the data active means inhibition above about 40%;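 further: 0% = no compound tracer wells and 100% = peptide blocker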
GLD-1 TGE inh: GLD-1/TGE RNA complex disruptors, primary screen, biochemical, fluorescence polarization. Female germline-specific tumor suppressor gld-1 (Caenorhabditis elegans), Q17339. purified GLD-1 + fluorescein TGE RNA. inhibition, % at 5.96 µM. hit rate 0.44% among 320,000. AID 2280, 2010;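 active means percent inhibition above a per-plate cutoff, the plate mean of test compounds plus 3 SD, cut at about 30% in these data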;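 further: 0% = DMSO wells with GLD-1 and probe and 100% = wells lacking GLD-1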
Mcl1 Bid PPI: Mcl-1/Bid binding inhibitors, primary screen, biochemical, TR-FRET, 1536-well; Induced myeloid leukemia cell differentiation protein Mcl-1 (Homo sapiens), Q07820; TR-FRET Mcl-1/Bid-Dy647 peptide binding; inhibition, % at 21.7 µM; hit rate 0.97% among 220,000; AID 1021, 2008;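 active means compounds that cut the binding signal by more than half at the single screening dose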;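 further: His-tagged Mcl-1 with europium anti-His antibody binding Bid BH3 peptide; 0% = Mcl-1 plus peptide wells and 100% = peptide-only wells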
* hit, by the source's call; . = no result given.

SMILES	MCL1-BIM inh	BCLXL inh	Mcl1 Noxa PPI	Mcl-1 Bim block	GLD-1 TGE inh	Mcl1 Bid PPI
CNC(=S)N/N=C1\C(=O)c2cccc3cccc1c23	13	12	-25	-2	-4	-47
Oc1[nH]c2ccccc2c1N=Nc1ccccc1	21	41*	5	.	70*	-12
COCCn1c(=NC(=O)c2cccs2)sc2cc(NC(C)=O)ccc21	0	1	10	-7	2	5
COc1ccc(C(=O)Nc2nnc(SCC(=O)NCc3ccco3)s2)c(OC)c1	-1	2	.	.	4	.
O=C(CN1C(=O)c2ccccc2C1=O)N1CCCCC1	1	8	20	-2	6	99*
CCc1ccccc1NC(=O)CN1CCN(CC(=O)NCc2ccc(Cl)cc2)CC1	-3	-3	.	.	8	.
CCCCn1c(SCC(=O)Nc2ccc(NC(C)=O)cc2)nc2ccccc2c1=O	2	5	.	.	74*	.
CCOC(=O)c1ccc(S(=O)(=O)NCC(c2ccc(N(C)C)cc2)c2c[nH]c3ccccc23)cc1 (stereo unspecified)	12	9	15	-2	5	-23
N#Cc1cc(-c2ccccc2)nn1-c1ccccc1	43*	45*	97*	5	-2	27
O=C(O)c1cc(Cl)c2c(c1)[C@@H]1C=CC[C@@H]1[C@H](c1ccc(S(=O)(=O)N3CCOCC3)cc1)N2	48*	40*	23	0	15	-7
CC1(C)CC(=O)C(C(c2cccnc2)C2C(=O)CC(C)(C)CC2=O)C(=O)C1	10	8	-5	-30	-7	69*
COc1ccc(-c2nc3ccccc3nc2-c2ccc(OC)cc2)cc1	5	4	.	.	3	.
Cc1ccc(Nc2nc(N)c([N+](=O)[O-])c(N3CCOCC3)n2)cc1C	-7	-1	-29	-24	-2	-34
CCOC(=O)c1cc2c(=O)n3ccccc3nc2n(Cc2ccco2)c1=NC(=O)c1cccnc1	18	16	51*	3	7	-71
Cc1nc(NC(=O)c2ccc(Cl)cc2)sc1-c1csc(Nc2cccc(F)c2)n1	-18	-4	51*	0	-3	9
CCCCC1=CC2=CC(=O)C(C)(O)C(=O)C2=CO1 (stereo unspecified)	16	16	.	.	29	.
CCCN(C1CCS(=O)(=O)C1)S(=O)(=O)c1ccc(F)cc1 (stereo unspecified)	0	7	.	.	-3	.
CCOC(=O)[C@H]1[C@H]2COc3ccc(OC)cc3[C@@H]2N2C(=O)CN(Cc3ccc(F)cc3)C(=O)[C@@]12C	1	1	.	.	-3	.
COC(=O)/C=C(\C)N=Nc1c(O)[nH]c2ccccc12	0	6	52*	.	6	34
CC(C)=C1C(=O)NN(c2cccc(Cl)c2)C1=O	-14	4	19	-7	4	-38
C=CCOc1ccc(CN(C)C(=O)CNC(=O)c2ccc(-c3ccccc3)cc2)cc1	-2	-3	.	.	-6	.
Cc1onc(-c2c(Cl)cccc2Cl)c1C(N)=O	13	5	-3	0	5	-8
C(=N\Nc1nc2ccccc2s1)/c1ccccn1	34	32*	-82	.	-3	-95
